Results published in the supplement of paper PMC8975748.
Structures can show the parent of a compound that is named as a salt. ± gives the standard deviation of the averaged measurements.

Tests used:
[1] = tested on: Saccharomyces cerevisiae BY4741 SeMeCo community; assay: mean cell size (pixel area) (pixels); higher = larger cells; conditions: 10 µM; 24 h; SM minimal medium
Outline: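 Mean cell pixel area per well was measured in a four-plasmid fluorescent community of Saccharomyces cerevisiae BY4741, where every plasmid complements one auxotrophy and carries a fluorescent marker. Cells from an overnight preculture at OD600 = 1.0 were diluted to OD600 = 0.3 and dispensed at 70 µl into 384-well plates acoustically predosed with drug to a final 10 µM in SM medium. Incubation lasted 24 h, followed by paraformaldehyde fixation, automated confocal imaging and analysis in Harmony. Reported figures are averaged over 3 replicates. Same SeMeCo high-content imaging drug screen: Selleck FDA-approved drugs at 10 µM, 24 h in SM medium, 384-well plates, 3 replicates.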

[2] = tested on: Saccharomyces cerevisiae BY4741 SeMeCo community; assay: z-score of prototroph abundance vs DMSO median; higher = larger share of this subpopulation than in DMSO controls; conditions: 10 µM; 24 h; SM minimal medium; subpopulation (auxotrophy): Prototroph
Outline: (§1)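 Scoring was based on each subpopulation's abundance, expressed as a z-score against the vehicle-well median. A Saccharomyces cerevisiae BY4741 community with four plasmids, each restoring one auxotrophy and encoding a distinct fluorescent protein, was pre-grown overnight to OD600 1.0, diluted to 0.3, and added at 70 µl to 384-well plates acoustically predosed with library drugs (10 µM final). It then grew 24 h in minimal SM medium before paraformaldehyde fixation and automated confocal microscopy, with single-auxotroph fluorescent strains setting thresholds and autofluorescence correction.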

[3] = tested on: Saccharomyces cerevisiae BY4741 SeMeCo community; assay: z-score of subpopulation abundance vs DMSO median, subpopulation auxotrophic for M; higher = larger share of this subpopulation than in DMSO controls; conditions: 10 µM; 24 h; SM minimal medium; subpopulation (auxotrophy): M
Outline: as §1

[4] = tested on: Saccharomyces cerevisiae BY4741 SeMeCo community; assay: z-score of subpopulation abundance vs DMSO median, subpopulation auxotrophic for U; higher = larger share of this subpopulation than in DMSO controls; conditions: 10 µM; 24 h; SM minimal medium; subpopulation (auxotrophy): U
Outline: as §1

[5] = tested on: Saccharomyces cerevisiae BY4741 SeMeCo community; assay: z-score of subpopulation abundance vs DMSO median, subpopulation auxotrophic for H; higher = larger share of this subpopulation than in DMSO controls; conditions: 10 µM; 24 h; SM minimal medium; subpopulation (auxotrophy): H
Outline: as §1

[6] = tested on: Saccharomyces cerevisiae BY4741 SeMeCo community; assay: z-score of subpopulation abundance vs DMSO median, subpopulation auxotrophic for LU; higher = larger share of this subpopulation than in DMSO controls; conditions: 10 µM; 24 h; SM minimal medium; subpopulation (auxotrophy): LU
Outline: as §1

[7] = tested on: Saccharomyces cerevisiae BY4741 SeMeCo community; assay: z-score of subpopulation abundance vs DMSO median, subpopulation auxotrophic for LM; higher = larger share of this subpopulation than in DMSO controls; conditions: 10 µM; 24 h; SM minimal medium; subpopulation (auxotrophy): LM
Outline: as §1

[8] = tested on: Saccharomyces cerevisiae BY4741 SeMeCo community; assay: z-score of subpopulation abundance vs DMSO median, subpopulation auxotrophic for HM; higher = larger share of this subpopulation than in DMSO controls; conditions: 10 µM; 24 h; SM minimal medium; subpopulation (auxotrophy): HM
Outline: as §1

[9] = tested on: Saccharomyces cerevisiae BY4741 SeMeCo community; assay: z-score of subpopulation abundance vs DMSO median, subpopulation auxotrophic for HU; higher = larger share of this subpopulation than in DMSO controls; conditions: 10 µM; 24 h; SM minimal medium; subpopulation (auxotrophy): HU
Outline: as §1

[10] = tested on: Saccharomyces cerevisiae BY4741 SeMeCo community; assay: z-score of subpopulation abundance vs DMSO median, subpopulation auxotrophic for UM; higher = larger share of this subpopulation than in DMSO controls; conditions: 10 µM; 24 h; SM minimal medium; subpopulation (auxotrophy): UM
Outline: as §1

[11] = tested on: Saccharomyces cerevisiae BY4741 SeMeCo community; assay: z-score of subpopulation abundance vs DMSO median, subpopulation auxotrophic for HL; higher = larger share of this subpopulation than in DMSO controls; conditions: 10 µM; 24 h; SM minimal medium; subpopulation (auxotrophy): HL
Outline: as §1

[12] = tested on: Saccharomyces cerevisiae BY4741 SeMeCo community; assay: z-score of subpopulation abundance vs DMSO median, subpopulation auxotrophic for HLU; higher = larger share of this subpopulation than in DMSO controls; conditions: 10 µM; 24 h; SM minimal medium; subpopulation (auxotrophy): HLU
Outline: as §1

[13] = tested on: Saccharomyces cerevisiae BY4741 SeMeCo community; assay: z-score of subpopulation abundance vs DMSO median, subpopulation auxotrophic for HLM; higher = larger share of this subpopulation than in DMSO controls; conditions: 10 µM; 24 h; SM minimal medium; subpopulation (auxotrophy): HLM
Outline: as §1

[14] = tested on: Saccharomyces cerevisiae BY4741 SeMeCo community; assay: z-score of subpopulation abundance vs DMSO median, subpopulation auxotrophic for HUM; higher = larger share of this subpopulation than in DMSO controls; conditions: 10 µM; 24 h; SM minimal medium; subpopulation (auxotrophy): HUM
Outline: as §1

[15] = tested on: Saccharomyces cerevisiae BY4741 SeMeCo community; assay: z-score of subpopulation abundance vs DMSO median, subpopulation auxotrophic for LUM; higher = larger share of this subpopulation than in DMSO controls; conditions: 10 µM; 24 h; SM minimal medium; subpopulation (auxotrophy): LUM
Outline: as §1

[16] = tested on: Saccharomyces cerevisiae BY4741 SeMeCo community; assay: z-score of subpopulation abundance vs DMSO median, subpopulation auxotrophic for HLUM; higher = larger share of this subpopulation than in DMSO controls; conditions: 10 µM; 24 h; SM minimal medium; subpopulation (auxotrophy): HLUM
Outline: as §1

[17] = tested on: Saccharomyces cerevisiae BY4741 SeMeCo community; assay: z-score of subpopulation abundance vs DMSO median, subpopulation auxotrophic for L; higher = larger share of this subpopulation than in DMSO controls; conditions: 10 µM; 24 h; SM minimal medium; subpopulation (auxotrophy): L
Outline: as §1

Row | Structure (SMILES) | mean cell size [1] | z-score of prototroph abundance [2] | z-score of subpopulation abundance [3] | z-score of subpopulation abundance [4] | z-score of subpopulation abundance [5] | z-score of subpopulation abundance [6] | z-score of subpopulation abundance [7] | z-score of subpopulation abundance [8] | z-score of subpopulation abundance [9] | z-score of subpopulation abundance [10] | z-score of subpopulation abundance [11] | z-score of subpopulation abundance [12] | z-score of subpopulation abundance [13] | z-score of subpopulation abundance [14] | z-score of subpopulation abundance [15] | z-score of subpopulation abundance [16] | z-score of subpopulation abundance [17]
1 | COCC(=O)Nc1cc(Sc2ccccc2)ccc1N=C(NC(=O)OC)NC(=O)OC [Febantel] | 12.3 ± 0.18 | -0.31 | 1.45 | -1.73 | 0.91 | -0.37 | 0.89 | 1.62 | -0.73 | -0.56 | 1.03 | -0.05 | 0.64 | -0.11 | 0.02 | -0.82 | –
2 | C[n+]1ccccc1C=NO [Pralidoxime Iodide] | 12.27 ± 0.1 | -0.53 | 0.07 | 0.58 | -0.39 | 0.19 | 0.72 | 0.77 | -0.21 | 0.29 | 0.06 | -0.23 | – | – | 0.18 | 0.03 | -0.18
3 | Cc1c(C)c2c(c(C)c1O)CCC(C)(CCCC(C)CCCC(C)CCCC(C)C)O2 (stereo unspecified) [Vitamin E] | – | 0.82 | -0.6 | 0.13 | -0.89 | -0.31 | – | – | 0.51 | -0.04 | -1.01 | -1.19 | – | -0.31 | -0.41 | -1.29 | -0.8
4 | C[C@@H](c1ncncc1F)[C@](O)(Cn1cncn1)c1ccc(F)cc1F [Voriconazole] | 11.9 ± 0.18 | – | 0.27 | -0.12 | – | 1.96 | 1.93 | 10.2 | 9.96 | 16.4 | – | 16.6 | 41.5 | 14.4 | 5.58 | 16.5 | –
5 | CN1[C@@H]2CC[C@H]1C[C@@H](OC(=O)c1c[nH]c3ccccc13)C2 [Tropisetron] | – | -1.48 | 1.72 | -0.36 | – | 0.87 | 1.96 | 2.08 | 0.59 | 0.48 | 1.63 | 1.41 | – | 0.95 | – | 0.38 | 1.61
6 | OCc1ccc(Cl)cc1Cl [2,4-dichlorobenzyl alcohol] | 12.32 ± 0.052 | -0.15 | -0.73 | – | 0 | 1.19 | 0.21 | -0.64 | -0.65 | -0.17 | 0.12 | 0.04 | – | – | – | 0.69 | 0.8
7 | CNS(=O)(=O)CCc1ccc2[nH]cc(C3CCN(C)CC3)c2c1 [Naratriptan HCl] | – | 0.15 | 0.48 | 0.55 | -0.46 | 0.2 | 0.06 | – | 0.27 | 0.23 | -0.28 | -0.03 | – | -0.27 | – | – | -0.79
8 | CC1(C)S[C@@H]2[C@H](NC(=O)Cc3ccccc3)C(=O)N2[C@H]1C(=O)O [Benzathine penicilline] | – | 0.52 | -0.52 | -0.09 | 0.18 | -0.74 | -0.93 | -0.76 | 0.01 | -0.06 | -0.03 | -0.11 | – | -0.33 | – | 0.29 | -0.58
9 | C#CCN[C@@H]1CCc2ccccc21 [Rasagiline Mesylate] | – | 0.23 | 0.65 | -0.4 | – | 0.5 | – | -0.43 | -0.74 | -0.05 | – | 0.21 | – | -0.47 | 0.19 | 0.44 | 1.22
10 | O=C(C1CCCCC1)N1CC(=O)N2CCc3ccccc3C2C1 (stereo unspecified) [Praziquantel] | 12.39 ± 0.1 | – | 0.19 | 0.5 | -0.1 | 0.75 | 0.34 | -0.5 | -0.36 | 0.1 | -0.41 | 0.47 | -1.06 | -0.37 | 0.43 | 0.11 | –
11 | CCOC(=O)c1c(CSc2ccccc2)n(C)c2cc(Br)c(O)c(CN(C)C)c12 [Arbidol HCl] | – | -0.66 | 0.41 | 1.69 | 0.13 | -0.24 | -0.98 | – | 0.91 | 0.68 | -0.66 | 0.12 | – | 0.09 | -0.37 | 0.15 | -0.99
12 | CC(=O)NC[C@H]1CN(c2ccc(N3CCOCC3)c(F)c2)C(=O)O1 [Linezolid] | 12.51 ± 0.11 | -0.12 | -0.22 | – | – | 0.78 | 0.19 | – | -0.11 | – | -0.58 | 0.07 | – | – | – | -0.36 | -0.63
13 | CNCCC(Oc1ccc(C(F)(F)F)cc1)c1ccccc1 (stereo unspecified) [Fluoxetine HCl] | 12.4 ± 0.14 | 0.06 | 0.18 | 0 | -0.47 | 0.51 | 0 | -0.49 | -0.26 | 0.29 | -0.68 | 0.27 | -0.31 | -0.15 | 0.21 | 0.65 | –
14 | CC(=O)OCC(CCn1cnc2cnc(N)nc21)COC(C)=O [Famciclovir] | – | 0.55 | -0.23 | -0.77 | 0.1 | -0.41 | – | 0.41 | -0.39 | – | 0.32 | -0.67 | – | -0.82 | -0.18 | 1.06 | 0.46
15 | CO/N=C(\C(=O)N[C@@H]1C(=O)N2C(C(=O)OC(C)OC(C)=O)=C(COC(N)=O)CS[C@H]12)c1ccco1 (stereo partly specified) [Cefuroxime axetil] | 12.59 ± 0.065 | -0.04 | -0.61 | 1.94 | -0.4 | -0.86 | -1.34 | -0.74 | 0.15 | 0.26 | -0.54 | -0.22 | -0.11 | 0.05 | -0.64 | 0.39 | –
16 | CCC(=O)O[C@@H]1CC(=O)O[C@H](C)C/C=C/C=C/[C@H](O)[C@H](C)C[C@H](CC=O)[C@H](O[C@@H]2O[C@H](C)[C@@H](O[C@H]3C[C@@](C)(O)[C@@H](OC(=O)CC)[C@H](C)O3)[C@H](N(C)C)[C@H]2O)[C@H]1OC [Midecamycin] | 12.33 ± 0.1 | -0.41 | 1.11 | -0.73 | 0.88 | -0.66 | 0.61 | 1.3 | 0.44 | -0.3 | 1.52 | -0.1 | 0.18 | 0.7 | -0.4 | -0.96 | –
